# D1 PAM: enhances dopamine response at the human D1 receptor. potentiation, % at 10 µM. actives 0.036% (n = 360,000). P21728. AID 504651. HEK293 TREx D1 cells, calcium flux, dopamine EC20 potentiation; in the data active = potentiation above about 30%; also: 0% is about no effect
# Target sequence (P21728 whole entry, looked up): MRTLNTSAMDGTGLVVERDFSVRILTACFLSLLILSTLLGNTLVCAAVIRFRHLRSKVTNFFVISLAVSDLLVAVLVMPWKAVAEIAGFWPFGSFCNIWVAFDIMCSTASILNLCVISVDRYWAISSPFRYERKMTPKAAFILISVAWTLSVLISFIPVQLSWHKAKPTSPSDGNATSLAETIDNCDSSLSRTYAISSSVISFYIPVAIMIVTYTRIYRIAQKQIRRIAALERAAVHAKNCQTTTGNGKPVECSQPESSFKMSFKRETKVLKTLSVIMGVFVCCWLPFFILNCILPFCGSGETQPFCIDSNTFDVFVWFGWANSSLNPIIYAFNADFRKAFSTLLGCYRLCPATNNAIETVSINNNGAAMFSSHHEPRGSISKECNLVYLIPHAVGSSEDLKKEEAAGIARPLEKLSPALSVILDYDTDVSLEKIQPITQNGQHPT
# D3 antag: antagonists of human D3 dopamine receptor. AID 652054. P35462. actives 2.5% (n = 360,000). D3R cells, DiscoveRx beta-arrestin luminescence, antagonist mode; hits give low values. max response, negative = inhibition, %; in the data active = max response below about -50%; inconclusive = no clear call, values can overlap the other calls; also: % is scaled to controls: 0 for no effect and ±100 for the full control effect
#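 Cells plated overnight at 1500 cells/well, then exposed to library compounds with dopamine controls for 90 minutes at 37 degrees C. DiscoveRx reagent added for 30–60 minutes at room temperature; luminescence read, quantitative HTS format.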
# D1 antag: blocks dopamine activation of the human D1 receptor; HEK293 TREx D1 cells, calcium flux, dopamine EC80; hits give low values; P21728; activity change, negative = inhibition, % at 10 µM; actives 3.2% (n = 360,000); AID 504652; in the data active = activity change below about -30%; also: % is scaled to controls: 0 for no effect and ±100 for the full control effect
#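 HEK293 T-REx cells expressing inducible, force-coupled D1 receptor; no-wash Ca dye, 30–90 min RT. Cmpd → 180 s read at 1 Hz → EC80 DA → 180 s read.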
# D3 ag: agonists of human D3 dopamine receptor. P35462. D3R DiscoveRx beta-arrestin cells, luminescence, 90 min. max activation, %. actives 0.58% (n = 410,000); in the data active = max activation above about 30%; also: 0% is about no effect
#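 Cells at 1500/well, incubated overnight, then treated with pinned compounds (dopamine as control) for 90 min at 37 degrees C. DiscoveRx reagent added for 30 - 60 minutes at room temperature; luminescence read.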
# D1 agonist: agonists of human D1 dopamine receptor; P21728; HEK293 T-REx D1 cells, calcium flux, agonist mode; activation, % at 2 µM; actives 1% (n = 360,000); in the data active = activation above about 30%; also: 0% is about no effect
#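 Agonism was scored from calcium flux recorded over 180 s (1 read/s) after pintool compound addition, following a 10-cycle baseline. Cells were inducible force-coupled HEK293 TREx D1, plated overnight at 30 C and loaded with no-wash calcium dye.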
# Active calls of the source: *; u = inconclusive; x = no result given. This is a sample that favours compounds with a hit; in the whole collection about 6% have one here.
SMILES,D1 PAM,D3 antag,D1 antag,D3 ag,D1 agonist
CC(C)=CCC/C(C)=C/CC/C(C)=N/O,-4,22,-32*,4,2
N#C/C(=C\c1ccc(O)c(O)c1)C(=O)NCCCc1ccccc1,4,-80*,-14,-41,4
CCOC(=O)c1c(S(=O)(=O)N2CCC(C(=O)NCc3cccc(OC)c3)CC2)c(C)n(C)c1C,-2,x,5,-3,1
CN1CCN(CCCNC(=O)c2ccc3c(=O)n(CCc4ccccc4)c(=O)[nH]c3c2)CC1,-15,8,1,-8,3
CC(=N\NC(=O)c1ccccc1)/C(=N/O)C(=O)Nc1ccccc1,-2,-7,-23,-4,6
Cc1ccc(-c2nc(N)sc2CC(=O)OCC(=O)NC2CCCC(C)C2C)cc1 (configuration not stated),-12,5,-41*,12,3
CN(CC(=O)Nc1cccc(F)c1)C(=O)c1ccc(-n2cncn2)c([N+](=O)[O-])c1,-6,5,-40*,6,-1
Nc1nc(SCc2ccccc2)c2[nH]cnc2n1,-4,5,0,0,3
O=S(=O)(c1ccc2c(c1)OCCO2)N1CCN(S(=O)(=O)c2ccccc2F)CC1,18,x,-7,x,3
O=C(CN(C(=O)CCC(=O)Nc1ccccn1)c1ccc(F)cc1)NCc1ccc(F)cc1,-3,-94*,-1,-4,0
O=C(N/N=C/C1CC=CCC1)c1ccccc1O (configuration not stated),4,-17,3,-7,1
O=C(O)c1cccc(Nc2ccc([N+](=O)[O-])cn2)c1,-6,-19,-35*,-9,-1
O=C(O)c1ccc2c(c1)C(=O)N([C@H](Cc1c[nH]c3ccccc13)C(=O)O)C2=O,-6,x,-18,x,2
O=C(CCc1ccccc1)NCC1(c2ccccc2)CCCC1,3,-8,4,-6,3
COc1ccccc1/C=C/CN1CCC(Oc2cc(C(=O)NC3CC3)ccc2OC)CC1,-5,-77*,-73*,-7,11
Cc1ccccc1NC(=S)N(CCN1CCCCCC1)Cc1cccs1,-5,u,-16,-22,1
CCS(=O)(=O)N1CC(=O)N(c2ccc(Cl)cc2C)C(C)(C(=O)NC2CCCCC2)C1 (configuration not stated),3,x,16,1,0
Cc1ccc(C(=O)c2c3ccccc3[n+]([O-])n2[C@@H](C)C(N)=O)cc1,3,-64*,1,-16,-1
Cc1cc2nn(-c3ccc(F)cc3)nc2cc1NC(=O)c1cc(Cl)ccc1Cl,-2,x,-3,2,0
COc1ccc(S(=O)(=O)c2c(Nc3ccc(C)cc3C)sc(C(=O)c3ccc(F)cc3)c2N)cc1,-3,x,-48*,-7,88*
CC(=O)OCC(=O)[C@@]1(O)CC[C@H]2[C@@H]3CCC4=CC(=O)CC[C@]4(C)[C@H]3[C@@H](O)C[C@@]21C,6,-11,-11,21,0
COc1ccc(CCNC(=O)Cc2c(C)c3c(cc(C)c4c(C)coc43)oc2=O)cc1,-2,x,0,-4,1
O=C(NNC(=O)c1ccc(NC(=O)c2ccccc2)cc1)c1ccccc1,-5,-3,8,2,59*
O=C1NC[C@@H](c2ccccc2)OC(=O)[C@H](Cc2ccc(F)cc2)C/C=C\C[C@@H]1CC(=O)N(CCO)Cc1ccccc1,x,-67*,x,-34,x
O=C(c1ccc(Cl)cc1)N1CCN(CCOc2ccccc2)CC1,-4,-5,-9,84*,2
CC(C)(C)C(=O)/C=c1\[nH]c(=O)/c(=C\c2ccc(C#N)cc2)s1,-11,-19,-47*,7,4
Cc1ccc(N/C(N)=N/c2nc3c(c(=O)[nH]2)CCCC3)c(C)c1,-8,u,4,-4,1
Cc1ccc(-c2nnc(SCC(=O)NC3CCCC3)nc2-c2ccc(C)cc2)cc1,-2,x,9,-11,2
